In PubChem BioAssay one finds composite z-score data, which are given here for 30 compounds.

The target of one assay is Fibroblast growth factor 10 (Homo sapiens) (UniProt O15520). The assay can be described thus: FGF10 binders on small-molecule microarrays, primary screen, biochemical, small-molecule microarray, 635 nm fluorescence (AID 1102). To be noted: FGF10 binding, fluorescence 635 nm, higher = more signal.
Fibroblast growth factor 10 (Homo sapiens), sequence (O15520 whole entry, looked up): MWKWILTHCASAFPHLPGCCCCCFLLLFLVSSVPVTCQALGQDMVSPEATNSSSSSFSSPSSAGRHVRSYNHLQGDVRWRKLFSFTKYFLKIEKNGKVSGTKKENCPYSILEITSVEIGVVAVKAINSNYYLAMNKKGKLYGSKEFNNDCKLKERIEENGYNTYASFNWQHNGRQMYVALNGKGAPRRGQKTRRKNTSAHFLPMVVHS
With `O=C1[C@H]2[C@H]3[C@H](O)[C@H](O)CC(=NOCc4ccccc4)[C@@H]3CC[C@H]2C(=O)N1Cc1ccc2c(c1)OCO2`, the composite z-score stood at 0.32.

In turn, `COC(=O)CC=C[C@@H](C)[C@@H](C=NO[C@@H]1O[C@H](COC(C)=O)[C@@H](OC(C)=O)[C@H](OC(C)=O)[C@H]1OC(C)=O)OC` showed a composite z-score of -0.481. On the same count and under the same terms, as for `COc1cccc([C@H]2Oc3ccc(OC)cc3C(=NOC[C@@H](O)[C@H]3O[C@@H]4OC(C)(C)O[C@@H]4[C@H]3O)[C@@H]2O)c1`, the figure is 0.654; as for `O=C1C[C@@H](O)[C@@H](O)[C@@H]2[C@@H]3C(=O)N(Cc4ccccc4)C(=O)[C@@H]3CC[C@@H]12`, 0.807.

The compound `CO[C@H]1COC(=O)CC=C[C@@H](C)[C@H](OC)COC(=O)CCC[C@@H]1C` returned a composite z-score of 0.254. As to `CCN1C(=O)[C@H]2[C@H]3[C@H](O)[C@H](O)CC(=NNC(=O)OCc4ccc(OC)cc4)[C@@H]3CC[C@H]2C1=O`, the composite z-score is -0.0766.

Another assay deals with glycogen synthase kinase-3 (GSK3A per assay name; protocol says GSK3B). Put plainly: GSK3 binders on small-molecule microarrays, primary screen, biochemical, small-molecule microarray, 635 nm fluorescence, GSK3A (AID 1103). Also: the record names both GSK3A and GSK3B. To be noted: small-molecule microarray binding, fluorescence 635 nm; higher = more signal.
Compound `O=C1CCCC(C2=CCCCC2=O)C1` (stereo not given) had a composite z-score of 0.555. `Cn1c(=O)n2n(c1=O)[C@H]1[C@H](O)[C@@H]3O[C@@H]3C(=NOCc3ccccc3)[C@H]1CC2` had a composite z-score of -0.046. Still for that read-out and setting: as for `CO[C@H](C1CCCCC1)[C@H](C)C=CCC(=O)OCCCc1ccccc1`, the figure is -0.518; as for `COC(=O)[C@H](C)NC(=O)CCC1CC(OC(=O)NCc2ccc3c(c2)OCO3)CC2(CCCC(COC(=O)NCC(c3ccccc3)c3ccccc3)O2)O1` (stereo not given in full), 0.653; as for `O=c1n(-c2ccccc2)c(=O)n2n1CC[C@@H]1C(=NOCc3ccccc3)[C@H]3O[C@H]3[C@@H](O)[C@@H]12`, -0.864. Compound `COC(=O)[C@H]1[C@@H](O)[C@@]2(O)c3ccccc3O[C@@]2(c2ccccc2)[C@@H]1c1ccccc1` came in with a composite z-score of -0.0393. `COC(=O)CC=C[C@@H](C)[C@@H](C=NOC(C)CN1CCCc2nc(C)c(C)cc21)OC` (stereo not given in full) came in with a composite z-score of 0.522. Compound `COC(=O)[C@H](C)NC(=O)CCC1CC(OC(=O)NCCc2ccc(F)cc2)CC2(CCCC(COC(=O)NCc3cccc(C(F)(F)F)c3)O2)O1` (stereo not given in full) registered a composite z-score of 0.359.

Compound `Cc1ccc(S(=O)(=O)N[C@H]2COC(=O)CC=C[C@H](C)[C@@H](NS(=O)(=O)c3ccc(C)cc3)COC(=O)CC=C[C@@H]2C)cc1` came in with a composite z-score of 0.607. With `CON=C1[C@H]2CCn3c(=O)n(-c4ccccc4)c(=O)n3[C@H]2[C@H](O)[C@@H]2O[C@H]12`, the composite z-score was 0.81. Same read-out and setting: the value for `C#CCCCON=C1C[C@@H](O)[C@@H](O)[C@@H]2[C@@H]3C(=O)N(C(C)(C)C)C(=O)[C@@H]3CC[C@@H]12` was -0.545; that for `CO[C@H]1COC(=O)CC=C[C@@H](C)[C@H](NS(=O)(=O)c2ccc(C)cc2)COC(=O)CCC[C@@H]1C` was 0.22. As for `COc1ccc(COC(=O)NN=C2C[C@@H](O)[C@@H](O)[C@@H]3[C@@H]4C(=O)N(c5ccc(F)cc5F)C(=O)[C@@H]4CC[C@H]23)cc1`, the composite z-score was -0.258. For the compound `COc1ccc(O[C@H]2C=C[C@@H](c3ccccc3)O[C@@H]2COC(=O)CCC(C)=NOC[C@@H](O)[C@H]2O[C@@H]3OC(C)(C)O[C@@H]3[C@H]2O)cc1`, the composite z-score was determined as 0.87. As to `CO[C@H]1COC(=O)CC=C[C@H](C)[C@@H](OC)COC(=O)[C@H](C)COC(=O)CC=C[C@@H]1C`, the composite z-score was 0.429. Regarding `CCOC(=O)C1=NO[C@]2(C=C(Br)C3(OCCCO3)[C@H]3O[C@H]32)C1`, the composite z-score is -0.512. In turn, `Cc1cc2c(nc1C)CCCCN2CC(C)ON=C1[C@H]2CCn3c(=O)n(-c4ccccc4)c(=O)n3[C@H]2[C@H](O)[C@@H]2O[C@H]12` (stereo not given in full) showed a composite z-score of 0.331. Compound `COc1ccc(O[C@H]2C=C[C@@H](c3ccccc3)O[C@@H]2COC(=O)CCC(C)=NO[C@@H]2O[C@H](COC(C)=O)[C@@H](OC(C)=O)[C@H](OC(C)=O)[C@H]2OC(C)=O)cc1` yielded a composite z-score of 1.01. Regarding `Cc1cc2c(c(=O)o1)[C@@H](O)[C@H]1O[C@H]1C2=O`, the composite z-score was 0.231.

In the case of `CCOC(=O)CCN1C(=O)[C@H]2[C@H]3[C@H](O)[C@H](O)CC(=NNC(=O)OCc4ccccc4)[C@@H]3CC[C@H]2C1=O`, the composite z-score came out at 0.323. As to `O=C1[C@H]2[C@H]3[C@H](O)[C@H](O)CC(=NOC[C@@H](O)COCc4ccco4)[C@@H]3CC[C@H]2C(=O)N1C[C@@H]1CCCO1`, the composite z-score is 1.24. Take `CC(C)CON=C1C[C@@H](O)[C@@H](O)[C@@H]2[C@@H]3C(=O)N(C[C@@H]4CCCO4)C(=O)[C@@H]3CC[C@@H]12`: the composite z-score was -0.622. `CON=Cc1ccc(C(=O)N2[C@H](c3ccc(C)cc3)[C@@H](C)CC[C@H]2C(=O)OC)cc1` showed a composite z-score of 0.873. `C[C@@H](c1ccccc1)N1C(=O)[C@H]2[C@H]3[C@H](O)[C@H](O)CC(=O)[C@H]3CC[C@H]2C1=O` displayed a composite z-score of 0.523.
